Data as given in PubChem BioAssay AID1239 (SRMLSC, 2008).
Hit rate of the full screen: of about 190,000 compounds, about 3,100 (1.6%) were called active. The list comes from a sample in which actives are over-represented; it also holds similar structures and randomly drawn compounds. Unmarked numbers belong to inactive results. Cut-off read from the data, not from the text of the source: active = fold change above about 3.3; inconclusive = no clear call, values can overlap the other calls; inactive = below that.

Assay: activators of NF-kB expression in neurons, primary screen, cell-based, HTS (AID 1239)
Conditions: human neuronal cells, NF-kB reporter expression; at 12.5 µM; hits give high values

Row | SMILES | fold change
1 | Cc1ccc(N=Cc2c(O)n(-c3nccs3)c(=O)c3ccccc23)c(C)c1 | 1.01
2 | CC(C)Cc1cc(C(=O)Nc2cc(Br)ccc2O)no1 | 6.03 (active)
3 | O=C(Nc1ccc(Cl)cc1)C1c2cccc[n+]2CC(=O)N1Cc1ccc2c(c1)OCO2 (configuration not stated) | 1.64
4 | CNC(=O)CSc1nnnn1-c1ccc(C)cc1C | 1.23
5 | O=C(/C=C/c1ccc2c(c1)OCO2)NCc1ccc(F)cc1 | 1.46
6 | C=CCn1c(-c2sc(-c3ccccc3)nc2C)n[nH]c1=S | 1.29
7 | O=C(O)c1ccc2c(c1)C(=O)N(c1ccc(/C=C/C(=O)c3ccccc3)cc1)C2=O | 1.2
8 | Cc1csc(NC(=O)NC2(C(F)(F)F)Oc3ccccc3O2)n1 | 5.29 (active)
9 | Cc1ccc(NC(=S)NCc2ccccc2Cl)c(C)c1 | 0.92
10 | Cc1nnc(SCC(=O)N2CCc3ccccc32)n1-c1ccccc1 | 1
11 | Cc1c(C(=O)Nc2ccccc2)sc2nc3n(c(=O)c12)CCCCC3 | 1.58
12 | COc1cc(CNCCN(C)C)ccc1OCc1c(F)cccc1Cl | 1.11
13 | NC(=O)c1ccc(N2CCOCC2)nc1 | 0.96
14 | Cc1csc(SCC(=O)Nc2sccc2C#N)n1 | 5.12 (active)
15 | CC1CCCN(c2ccc(C(=O)NCCc3ccccc3)cn2)C1 (configuration not stated) | 4.24 (active)
16 | COc1cccc(OCCCN2CCCCCC2)c1 | 1.08
17 | O=C(O)CSc1nnc(-c2ccc3c(c2)OCO3)n1-c1ccccc1 | 1.41
18 | CCOc1cc(NC(=O)CCl)c(OCC)cc1NC(C)=O | 2.72
19 | CN(Cc1ccc2nsnc2c1)Cc1nc(Cc2cccc(F)c2)no1 | 1.05
20 | CCOC(=O)c1ccc(NC2Nc3cc(C)nn3S2)cc1 (configuration not stated) | 1.14
21 | COc1ccc(OC)c(NC(=O)CN2CCN(C(=O)c3ccco3)CC2)c1 | 1.07
22 | CN(CCc1ccccn1)C(=O)CCC1CCCN(Cc2ccccc2OC(F)F)C1 (configuration not stated) | 1.15
23 | O=c1[nH]c(CCl)nc2cc(-c3ccc(Cl)cc3)sc12 | 4.29 (active)
24 | CCNc1nc(-c2cc3ccccc3o2)cs1 | 1.19
25 | O=S(=O)(c1cccs1)N1CCc2ccccc2C1 | 1.07
26 | COc1ccc(-c2csc(NC(=O)COC(=O)c3ccc(Br)o3)n2)cc1 | 1.92

Row | SMILES | fold change
27 | COCC1CCCN(Cc2nc(-c3ccc4c(c3)OCO4)no2)C1 (configuration not stated) | 1.62
28 | CCn1c(/C=C/c2ccc([N+](=O)[O-])o2)nc2ccccc2c1=O | 4.02 (active)
29 | C=CCN1C2CCCC1CC(NC(=S)Nc1cccc(OC)c1)C2 (configuration not stated) | 1.07
30 | Cc1cc(C)nc(N2CCC(C(=O)Nc3ccc4c(c3)OCCO4)CC2)n1 | 1.22
31 | Cc1cccc(C)c1Nc1nnc(SCC(=O)Nc2sccc2C#N)s1 | 1.08
32 | COc1cc2c(cc1OC)CN(C(=O)c1cc(=O)c3ccccc3o1)CC2 | 0.82
33 | Cc1csc(=Nc2ccccc2)n1CCO | 1.05
34 | O=C(Nc1ccc2c(c1)OCCO2)c1ccc(Cl)c(S(=O)(=O)N2CCCCC2)c1 | 0.9
35 | COc1ccc(-c2csc(Cc3nc(O)cs3)n2)cc1 | 3.76 (active)
36 | O=C(c1cnn(-c2ccc(Cl)cc2)c1)c1ccccc1O | 6.38 (active)
37 | O=C(C1CCN(C2CCN(Cc3cccc4c3OCO4)CC2)CC1)N1CCOCC1 | 1.05
38 | Oc1ccc(-c2csc(Nc3cccnc3)n2)cc1 | 3.24
39 | COc1ccccc1NC(=S)N1CCN(C(c2ccccc2)c2ccccc2)CC1 | 0.89
40 | COc1ccc(-c2[nH]ncc2CN(C)Cc2cc(C)[nH]n2)c(F)c1 | 0.97
41 | CCCC(=O)Nc1ccc(C(=O)NCCCn2ccnc2)cc1 | 1.01
42 | Cc1nn(-c2ccc([N+](=O)[O-])cc2)c(N)c1-c1ccccc1 | 6.64 (active)
43 | O=C(CSc1ccsc1[N+](=O)[O-])N1CCCCC1 | 1.39
44 | O=C(Nc1cccc(S(=O)(=O)Nc2ccc(Cl)cc2)c1)c1ccc2c(c1)OCCO2 | 0.68
45 | COc1ccc2nc(SCc3ccccc3)nc(C)c2c1 | 9.79 (active)
46 | CN1CCN(CC#CCC2(O)c3ccccc3-c3ccccc32)CC1 | 1.01
47 | Cn1cnnc1Sc1ccc(CN2CCN(C3CCCC3)C(CCO)C2)o1 (configuration not stated) | 1.08
48 | CCC(=O)Oc1cccc(C(=O)Nc2ccc(-c3nnc(-c4ccco4)o3)cc2)c1 | 0.99
49 | Cc1nn2cc(-c3ccc(Cl)cc3)cnc2c1Br | 4.06 (active)
50 | CCOC(=O)/C(C#N)=C/c1ccc(N2CCCCC2)cc1 | 3.43 (active)
51 | O=C(O)C1C2CC2CN1C(=O)c1ccc(Cl)cc1Cl (configuration not stated) | 0.99
52 | CCOC(=O)C(C)n1nc(-c2ccccc2)c2ccccc2c1=O (configuration not stated) | 0.91
